This note sets out measurements from PubChem BioAssay AID624094 (National Center for Advancing Translational Sciences (NCATS), 2012).

Records with an inconclusive call do not appear. Values without a mark were called inactive. Active and inactive are the calls of the source. Calls come from the whole dose curve; as a rule, active = well fitted inhibition curve with a large enough effect; inconclusive = small, poorly fitted or top-dose-only effect; inactive = flat fitted curve, though single readings scatter.

Chain of Dual specificity protein kinase CLK4 (Homo sapiens) (Q9HAZ1 whole entry, looked up): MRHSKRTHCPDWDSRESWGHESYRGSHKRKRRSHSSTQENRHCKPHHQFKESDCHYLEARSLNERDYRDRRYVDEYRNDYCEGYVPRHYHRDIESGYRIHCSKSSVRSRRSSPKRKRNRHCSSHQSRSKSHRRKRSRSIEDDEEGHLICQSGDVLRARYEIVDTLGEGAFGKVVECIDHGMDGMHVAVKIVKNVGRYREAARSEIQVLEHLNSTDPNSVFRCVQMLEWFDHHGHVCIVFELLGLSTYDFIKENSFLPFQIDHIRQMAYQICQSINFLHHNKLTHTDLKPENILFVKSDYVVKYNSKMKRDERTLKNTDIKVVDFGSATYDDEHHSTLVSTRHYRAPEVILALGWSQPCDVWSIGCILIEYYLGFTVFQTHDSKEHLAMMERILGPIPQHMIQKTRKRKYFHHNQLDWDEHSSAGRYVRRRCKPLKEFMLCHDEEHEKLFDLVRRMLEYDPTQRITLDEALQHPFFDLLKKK

For the experiment, the target named is Dual specificity protein kinase CLK4 (Homo sapiens) (UniProt Q9HAZ1). The experiment in a line: Confirmation Assay for Inhibitors of Clk4 (Kinase-Glo Assay): KU probe. The note with it: recombinant Clk4, Kinase-Glo ATP luminescence; series mostly up to 76.9 µM; activity, negative = inhibition: at the top concentration. In short, it runs like this:
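Read-out was Kinase-Glo luciferase luminescence of ATP left after 4.5 h room-temperature reaction. Final conditions: Clk4 25 nM, ATP 1 uM, RS peptide 100 uM, 25 mM Tris pH 7.5, 10 mM MgCl2, 0.5 mM EGTA, 2.5 mM DTT, 0.01% Triton X-100.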
In the case of `Clc1ccc(CNc2cc(-c3ccc4c(c3)OCO4)ncn2)cc1`, the Potency is 2320 nM (active). Still for that read-out and setting: the result for `CCCNc1ncnc2ccc(-c3ccc4c(c3)OCO4)cc12` reads 58.2 nM (active). On to `c1nc(NCCC2CCCO2)c2cc(-c3ccc4c(c3)OCO4)ccc2n1` (configuration not stated), for which the Potency is 51.9 nM (active).

Regarding `Clc1ccc(CNc2cc(-c3ccc4c(c3)OCO4)ncn2)cc1Cl`, the Potency is 4630 nM (active). Same read-out and setting: to `COc1cccc(Nc2ncc3ncc(=O)n(CCc4ccccc4)c3n2)c1` belongs 92.3 nM (active).

For `c1coc(CNc2ncnc3ccc(-c4ccc5c(c4)OCO5)cc23)c1`, the Potency was 46.3 nM (active). On to `Clc1ccc(CNc2ccnc(-c3cccnc3)n2)cc1`, for which the Potency is 16400 nM (active).

For the compound `Clc1ccc(Nc2nccc(-c3ccc4c(c3)OCO4)n2)cc1`, the Potency is 368 nM (active). Regarding `Cc1noc(C)c1-c1ncccn1`, the “activity, negative = inhibition” value was -5.28%.

Turning to `c1cc(CNc2ccnc(-c3ccc4c(c3)OCO4)n2)ccn1`, the Potency is 16400 nM (active). Same read-out and setting: to `COc1ccc(CNc2ccnc(-c3cccc(C#N)c3)n2)cc1` belongs 9230 nM (active). On the same count and under the same terms, the result for `CC(C)(C)CNc1ncnc2ccc(-c3ccc4c(c3)OCO4)cc12` reads 65.4 nM (active). `Brc1cc(Br)cc(CNc2ccnc(-c3ccc4c(c3)OCO4)n2)c1`: the Potency is 5820 nM (active).

For the compound `c1cc(-c2ccoc2)nc(-c2ccoc2)n1`, the Potency is 5820 nM (active). Same read-out and setting: to `c1ccc2ncc(CNc3ccnc(-c4ccc5c(c4)OCO5)n3)cc2c1` belongs 29200 nM (active); to `Clc1cc(Cl)cc(CNc2ncncc2-c2ccc3c(c2)OCO3)c1`, 130 nM (active). The same measure, in the same setting: to `CCN(C)c1ncnc2ccc(-c3ccc4c(c3)OCO4)cc12` belongs 36.8 nM (active).
